# Compounds with a hit are over-represented: about 10% of the library has one in this group of screens.
# IMPase inh = cell-permeable inhibitors of inositol monophosphatase (IMPase) | CHO-M1 cells, IP1 accumulation, HTRF TR-FRET ratio | inhibition (IP1 accumulation), % at 46.1 µM | 120,000 tested, under 10 active | AID 901; active means well fitted curve in the direction sought with a large enough effect in the signal ratio, not every such curve was filed as active; inconclusive means small, poorly fitted or top-dose-only effect, or a change in a side signal; inactive means no such curve, though single readings can be large or run the other way; the % refers to the signal ratio;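 further: cells stimulated with carbachol in lithium chloride buffer; plate controls were DMSO basal wells for no effect and reference inhibitor wells for full effect; higher means more IMPase inhibition seen as more IP1 and lower FRET ratio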
# Target sequence (P97697 whole entry, looked up): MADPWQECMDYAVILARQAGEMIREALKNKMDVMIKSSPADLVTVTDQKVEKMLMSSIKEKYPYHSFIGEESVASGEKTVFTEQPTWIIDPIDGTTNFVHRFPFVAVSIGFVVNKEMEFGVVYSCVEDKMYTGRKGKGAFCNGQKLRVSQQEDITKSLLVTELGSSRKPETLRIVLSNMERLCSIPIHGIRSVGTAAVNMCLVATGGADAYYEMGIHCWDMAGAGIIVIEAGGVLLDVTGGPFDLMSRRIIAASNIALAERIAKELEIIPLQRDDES
#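 CHO-M1 cells (CHO stably expressing M1 receptor), compound up to 46 uM final, stimulated with carbachol (50 uM as added) in buffer with 50mM LiCl, pH 7.4, 30 min at 37C. Cytosolic IP1 read by TR-FRET; AC50 from Hill fits.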
# PNC inhibitor = blocks assembly of the perinucleolar compartment; actives 3.1% (n = 140,000); AID 2417; PC3M PTB-GFP, PNC prevalence imaging, 16 h; active compounds read low; activity change (PNC), negative = inhibition, % at 10 µM;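 active means readout at or below -70, meaning at least 70% loss of cells showing the perinucleolar compartment, a nuclear body marking cancer cells; inconclusive means readout between -30 and a set limit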;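 further: plate controls were DMSO wells for no effect and camptothecin positive control wells for full effect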
#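 Read-out is percentage of cells bearing a perinucleolar compartment, from automated 20x imaging of fixed, Hoechst-stained PC3M PTB-GFP cells. Cells were seeded 4 h, then exposed 16 h to compound (23 nl of library stock) in duplicate plates.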
# Luc counter = Kinase-Glo luciferase inhibition (counter-screen) | actives 0.28% (n = 200,000) | AID 1379 | Potency, µM (top dose mostly 38.3 µM), for the others: at the top dose activity change, negative = inhibition, usual class: inhibitors | Kinase-Glo luciferase, ATP luminescence, 8 min; active means well fitted inhibition curve with a large enough effect; inconclusive means small, poorly fitted or top-dose-only effect; further: potency means the concentration at half of the fitted maximal effect; nearly all actives have a fitted effect of over 60% in size
#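 Recombinant Kinase-Glo luciferase, 10 uM ATP (linear range), luciferin; imidazole pH 7.2 / KCl / MgCl2 / Tween / BSA buffer; 8 min RT; luminescence.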
# HPGD block = HPGD (human) dehydrogenase inhibition; AID 894; purified HPGD, NADH fluorescence kinetic, PGE2 substrate; actives 4.3% (n = 150,000); Potency, µM, for inactives: top-dose activity change, negative = inhibition, actives largely listed as inhibitors; further: potency means the concentration at half of the fitted maximal effect
# Target sequence (P15428 whole entry, looked up): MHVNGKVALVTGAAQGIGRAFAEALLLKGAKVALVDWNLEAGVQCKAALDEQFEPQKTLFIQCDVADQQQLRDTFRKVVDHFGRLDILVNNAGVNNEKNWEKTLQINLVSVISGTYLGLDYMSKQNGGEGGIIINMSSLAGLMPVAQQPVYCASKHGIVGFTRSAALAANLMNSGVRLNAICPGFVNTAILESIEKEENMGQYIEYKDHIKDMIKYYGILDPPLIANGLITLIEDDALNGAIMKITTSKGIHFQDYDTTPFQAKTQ
#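 NADH formation kinetics: reaction with 30 uM PGE2 and 1 mM NAD+ (final), 20 nM enzyme, Tris-HCl pH 8 with Tween 20, after 15 min compound preincubation at room temperature. Fluorescence change, last versus first of five reads.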
# ALDH1A1 block = blocks purified human ALDH1A1 activity; P00352; Potency, µM (series often up to 75.3 µM), for inactives: top-dose activity, negative = inhibition, hits mostly inhibitors; actives 7.3% (n = 220,000); Purified ALDH1A1, NADH fluorescence, propionaldehyde substrate;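 further: potency means the concentration at half of the fitted maximal effect; plate controls were no enzyme wells and a reference inhibitor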
# Lamin A splicing = LMNA splicing modulation | HeLa LMNA splicing GFP/RFP minigene ratio, 48 h | Potency, µM (series often up to 46.1 µM), inactives show at the top dose ratio change, negative = inhibition, hits mostly inhibitors | actives 0.01% (n = 200,000) | AID 1487; active means well fitted inhibition curve with a large enough effect in the signal ratio, with a control signal flat, not every such curve was filed as active; inconclusive means small, poorly fitted or top-dose-only effect, or effect the other way, or a change in a side signal; the % refers to the signal ratio; further: potency means the concentration at half of the fitted maximal effect
#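 S3 HeLa stable clones carrying a lamin A-EGFP splicing minigene plus DsRed2 were seeded at 600 cells/well in Opti-MEM with 2% FBS, pin-dosed and incubated 48 h at 37°C. Acumen cytometry (488 nm) gave the GFP/RFP total-intensity ratio.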
# Numbers without * were called inactive; ? = inconclusive; / = not tested or not shown; [ ] = dose if it differs, or a comment. Unless noted, the call rests on the fitted dose curve; in most records, active means well fitted inhibition curve with a large enough effect (not every such curve was filed as active); inconclusive means small, poorly fitted or top-dose-only effect, or another doubt; inactive means no such curve, though single readings can be large or run the other way. Unless noted, on the % scale 0 is the no-effect control and ±100 the full control effect.
SMILES,IMPase inh,PNC inhibitor,Luc counter,HPGD block,ALDH1A1 block,Lamin A splicing
O=S1(=O)c2ccccc2N=NN1Cc1ccc(Cl)c(Cl)c1,7.8,-22.3,-4.8%,5.62µM*,2.51µM*,9.8%
C[C@H](CC[C@@H]1OC1(C)C)C1CC[C@H]2[C@@H]3CC=C4C[C@@H](O)CC[C@]4(C)[C@H]3CC[C@]12C (stereo not given in full),/,/,/,/,6.9%,/
COC(=O)CCC(=O)OC1(C)C(=O)C2=CN(c3ccccc3)C(c3ccc(OC)cc3)=CC2=C(Br)C1=O (stereo not given),/,/,-5.6%[7.66 µM],-11.6%,3.55µM*,8.1%[9.22 µM]
COC(=O)c1ccc(C2/C(=C(/O)c3ccc(OC(C)C)cc3)C(=O)C(=O)N2c2cc(C)on2)cc1 (stereo not given),-15.4,-13.5,-2.0%,-16.0%,1.4%,?
CCOc1ccc(CNC(=O)CS(=O)(=O)c2cccc3nsnc23)cc1,/,/,/,/,/,14.0%[46 µM]
CNS(=O)(=O)c1cccc(C(=O)OCC(=O)Nc2sc3c(c2C#N)CCCCC3)c1,?,19.1,/,/,25.1µM*,-14.6%
COc1ccc(Oc2ncc3nc(C)c(=O)n(CCc4ccccc4)c3n2)cc1,/,/,0.8%,-4.9%,0.224µM*,/
COc1ccccc1NC(=S)N(Cc1ccco1)Cc1cc2ccc(C)c(C)c2[nH]c1=O,/,-84.2*,-0.5%,-15.2%,?,?
Cc1ccc(CN(Cc2cccnc2)C(=O)CN2C(=O)COc3ccccc32)o1,10.7,-1.9,-5.4%,-8.9%,28.2µM*,-3.6%
O=C(O)c1c(-c2nccc3ccccc23)[nH]c(-c2ccccc2)c1S(=O)(=O)O,/,/,-1.4%[7.66 µM],-11.7%,?,/
COc1ccc(CN2C(=O)C(O)(CC(=O)c3c(C)n[nH]c3C)c3ccccc32)cc1OC (stereo not given),11.0,?,-1.8%,-3.6%,3.55µM*,-4.3%
COc1ccc(NC(=S)N(Cc2ccc(N(C)C)cc2)Cc2ccco2)cc1,/,61.0,-5.0%,-25.0%,11.2µM*,?
CCCCCCn1c(CN2CCN(CCO)CC2)nc2c1c(=O)n(C)c(=O)n2C,8.0,45.9,-1.1%,-7.1%,3.98µM*,-7.4%
O=C(OCn1ncc(Br)c(Br)c1=O)c1ccccc1Cl,?,-2.7,-3.5%,?,0.398µM*,?
COCCOC(=O)c1c(C)oc2ccc(OC(=O)c3cccs3)cc12,-10.8,-139.2*,-2.2%,-12.9%,-8.3%,2.3%
CC(=O)c1ccc(N2CCN(C(=O)Nc3cn(CC(C)C)c(=O)c4ccccc34)CC2)cc1,/,/,/,/,/,-1.0%[46 µM]
CCOc1ccc(Nc2oc(-c3ccc(COc4ccccc4C)o3)nc2C#N)cc1,/,/,/,/,/,5.3%[46 µM]
CNc1ncncc1-c1ccccc1C(F)(F)F,/,/,/,/,15.8%,-5.8%
COc1ccc(-n2nnnc2SCc2nc3ccccc3s2)cc1,-7.2,-29.8,-6.9%,?,?,-12.4%
O=[N+]([O-])c1ccc(O)c(/C=N/n2cnnc2)c1,3.2,17.8,3.3%,-17.6%,20µM*,-13.5%
COCCOC(=O)c1c(C)n(C)c2ccc(OC(=O)c3ccco3)cc12,-11.1,-8.8,-3.9%,-6.3%,-1.6%,4.5%
O=C1CCN(c2ccc([N+](=O)[O-])cc2F)CC1,/,/,-1.9%,/,8.91µM*,0.7%[46 µM]
Cc1nc(N2CCOCC2)c2c(C(=O)N3CCN(c4ccccc4F)CC3)c(C)oc2n1,/,/,/,/,/,6.7%[46 µM]
Cc1c(C(=O)O)cccc1-n1c(C)cc(/C=N/NC(=O)c2cc3ccccc3o2)c1C,/,-13.9,1.5%,?,-16.9%,0.0%
CSCCC=O,/,/,/,-3.8%,-13.1%,/
O=C1CC(SCc2nc3ccccc3[nH]2)C(=O)N1c1cccc(Cl)c1 (stereo not given),-5.5,?,2.7%,-18.9%,11.2µM*,29.8%
O=S(=O)(Nc1cccc(-c2ccc(N3CCCC3)nn2)c1)c1ccccc1C(F)(F)F,/,/,/,/,/,9.6%[46 µM]
O=C(CSc1ccc(-c2ccco2)nn1)NC1CCCCC1,/,/,-1.2%,/,3.98µM*,/
O=C(CCN1C(=O)C2C3C=CC(C3)C2C1=O)N1CCN(c2ccc([N+](=O)[O-])cc2)CC1 (stereo not given),/,/,1.6%,/,6.31µM*,/
CCOC(=O)N1CCN(C(=O)CSc2ccc(-c3ccc(OC)cc3)nn2)CC1,/,/,-2.8%,/,-4.0%,3.3%[46 µM]

# Screens (PubChem BioAssay)
